# About 83,000 compounds went through this panel and 20% of them were active in at least one assay; those are over-represented in the sample as a whole.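 Results are percent growth after 48 hours of single-concentration exposure. 100 means growth as in untreated cells, lower positive values show inhibition; negative values down to -100 show cell death.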 Values without a mark were called inactive. Activity calls are given as the source filed them. How the source made its calls: active means growth percent below 10; inactive means the rest.
# Tests used:
# Experiment in all cases: NCI-60 one-dose screen, 48 h (100 = growth as untreated, 0 = no growth, -100 = all killed)
# Settings in all cases: 10 µM unless noted
# SR leukemia = system: SR leukemia
# RPMI-8226 leukemia = system: RPMI-8226 leukemia
# OVCAR-8 ovarian = system: OVCAR-8 ovarian
# OVCAR-5 ovarian = system: OVCAR-5 ovarian
# OVCAR-4 ovarian = system: OVCAR-4 ovarian
# SK-OV-3 ovarian = system: SK-OV-3 ovarian
# IGROV1 ovarian = system: IGROV1 ovarian
# OVCAR-3 ovarian = system: OVCAR-3 ovarian
# HS 578T breast = system: HS 578T breast
# NCI/ADR-RES ovarian = system: NCI/ADR-RES ovarian
# T-47D breast = system: T-47D breast
# BT-549 breast = system: BT-549 breast
# MDA-MB-435 melanoma = system: MDA-MB-435 melanoma
# SW-620 colon = system: SW-620 colon
# MCF7 breast = system: MCF7 breast
# HCT-116 colon = system: HCT-116 colon
# HCC-2998 colon = system: HCC-2998 colon
# KM12 colon = system: KM12 colon
SMILES,growth (SR leukemia),growth (RPMI-8226 leukemia),growth (OVCAR-8 ovarian),growth (OVCAR-5 ovarian),growth (OVCAR-4 ovarian),growth (SK-OV-3 ovarian),growth (IGROV1 ovarian),growth (OVCAR-3 ovarian),growth (HS 578T breast),growth (NCI/ADR-RES ovarian),growth (T-47D breast),growth (BT-549 breast),growth (MDA-MB-435 melanoma),growth (SW-620 colon),growth (MCF7 breast),growth (HCT-116 colon),growth (HCC-2998 colon),growth (KM12 colon)
CCn1cnc(C[C@H](NC(=O)[C@H](CCCCNC(=O)Nc2cc(C(F)(F)F)cc(C(F)(F)F)c2)NC(=O)Nc2cc(C(F)(F)F)cc(C(F)(F)F)c2)C(=O)OC)c1,-29% [100 µM] (active),-42.4% [100 µM] (active),-9.32% [100 µM] (active),-67.9% [100 µM] (active),-17.2% [100 µM] (active),-23.7% [100 µM] (active),-23.5% [100 µM] (active),-90.2% [100 µM] (active),-7.06% [100 µM] (active),51.5% [100 µM],-62.8% [100 µM] (active),-35.3% [100 µM] (active),-65.4% [100 µM] (active),-40.9% [100 µM] (active),-47% [100 µM] (active),-100% [100 µM] (active),-20.8% [100 µM] (active),-43% [100 µM] (active)
C[C@H](C(=O)N[C@@H](Cc1ccc(-c2ccccc2)cc1)C(=O)NC1CC(C)(C)NC(C)(C)C1)c1ccc(-c2ccccc2)c(F)c1,-27.5% (active),-43.6% (active),-49.9% (active),-48.9% (active),-27.4% (active),-17.1% (active),-36.8% (active),-92.1% (active),-31.6% (active),60.4%,-37.2% (active),-19.8% (active),-90.1% (active),-78.2% (active),-50.9% (active),-85.8% (active),-83% (active),-80% (active)
CCOC(=O)C1=CCC(n2cc(C)c(=O)[nH]c2=O)O1 (stereo unspecified),94.8%,106%,97.9%,113%,105%,109%,86.3%,108%,104%,101%,99.1%,120%,113%,105%,119%,102%,110%,96%
NS(=O)(=O)c1cc2c(cc1Cl)NC=NS2(=O)=O,96.1%,104%,102%,100%,107%,110%,109%,117%,118%,108%,97.7%,95.9%,102%,111%,96.9%,98%,93.4%,106%
CC12CCC3C(=CCc4cc(O)ccc43)C1CCC2=O (stereo unspecified),97.6%,87.8%,101%,102%,107%,115%,107%,111%,104%,102%,104%,99.5%,73%,106%,120%,102%,111%,108%
Cc1cc(C)c(C(=O)c2cccs2)c(C)c1,86.1%,98.1%,106%,98.1%,109%,101%,97.7%,113%,109%,105%,102%,109%,122%,107%,99%,101%,106%,110%
CCc1nn2c(-c3ccc(Cl)cc3C)c(-c3cc(OC)c(OC)c(OC)c3)nc2s1,48.3%,63.8%,103%,92.9%,54%,94.5%,73.1%,72.6%,48.5%,78.3%,58.8%,101%,81.3%,82.5%,50.7%,60.5%,86.3%,89%
CC(=O)c1nn(-c2ccccc2)c(=Nc2ccccc2)cc1C,99.3%,100%,96.7%,90.5%,96.9%,108%,106%,113%,114%,100%,88.2%,99%,112%,104%,93.4%,98.2%,100%,99%
CNCCCn1c2c(c3ccc(F)cc3c1=O)C(=O)c1cc(OC)cnc1-2,-9.31% (active),-20.4% (active),-19.8% (active),-8.53% (active),-5.91% (active),-24.5% (active),11.4%,-11.4% (active),22.1%,3.1% (active),-2.54% (active),-6.14% (active),4.12% (active),-2.67% (active),0.0252% (active),-78% (active),8% (active),-0.739% (active)
COc1cc(-c2nc3sc4c(c3c(=O)[nH]2)CCCCCC4)cc(OC)c1OC,15.5%,7.95% (active),25.2%,37.8%,61.6%,14.2%,34.5%,-3.03% (active),5.2% (active),-6.9% (active),32.8%,53.1%,-18% (active),30.3%,15%,20.3%,-1.77% (active),28.6%
CCSc1nc(-c2ccc(F)cc2)c(C#N)c(=O)[nH]1,118%,105%,107%,95.9%,103%,111%,107%,122%,117%,103%,120%,105%,101%,107%,102%,109%,99.8%,100%
c1ccc(-c2nc(Nc3nccnn3)c3ccccc3n2)cc1,91.6%,98.4%,95.3%,97.1%,122%,115%,92.2%,100%,98.8%,98.8%,83.4%,99.1%,101%,97.9%,75%,100%,106%,97.8%
CCNCCCn1c2c(c3ccc(F)cc3c1=O)C(=O)c1cc(OC)cnc1-2,-4.37% (active),-25.7% (active),-15.1% (active),3.24% (active),-4.39% (active),-30.4% (active),2.58% (active),-16.9% (active),14.9%,-29.4% (active),-10.8% (active),-22.7% (active),1.77% (active),-16.1% (active),-4.74% (active),-62.1% (active),-56.1% (active),1.84% (active)
CN[C@@H]1C(OC2[C@H](O[C@H]3[C@H](O)[C@@H](O)[C@H](N=C(N)N)[C@@H](O)[C@@H]3N=C(N)N)OC(C)[C@]2(O)CO)OC(CO)C(O)C1O (stereo partly specified),102%,103%,103%,102%,111%,112%,105%,116%,112%,105%,111%,112%,102%,104%,111%,105%,97.5%,110%
NC(=O)c1cc(Br)cc(Br)c1NS(=O)(=O)c1ccccc1,101%,97.2%,114%,108%,95.8%,102%,94.9%,106%,105%,103%,99.2%,103%,111%,101%,99%,100%,106%,106%
CC(C)Sc1nc(-c2ccc(Br)cc2)c(C#N)c(N2CCCCC2)n1,106%,98.8%,98.6%,88.7%,95.1%,110%,104%,104%,107%,102%,94.3%,109%,95.7%,102%,93.1%,100%,121%,95.9%
COC(=O)[C@H](Cc1cn(C)cn1)NC(=O)[C@@H](NC(=O)Nc1cc(C(F)(F)F)cc(C(F)(F)F)c1)C(C)C,-33.5% [100 µM] (active),-42.9% [100 µM] (active),-80% [100 µM] (active),-96.1% [100 µM] (active),-96.5% [100 µM] (active),-100% [100 µM] (active),-70.9% [100 µM] (active),-97.3% [100 µM] (active),0.492% [100 µM] (active),-21.6% [100 µM] (active),-71.8% [100 µM] (active),-98% [100 µM] (active),-87.3% [100 µM] (active),-47.5% [100 µM] (active),-64.1% [100 µM] (active),-91.6% [100 µM] (active),-86.7% [100 µM] (active),-88.7% [100 µM] (active)
